Experimental data reported in PubChem BioAssay AID1159580 (chemical genetic matrix, 2015).
Where “and” joins values, the source holds several entries; their conditions need not be identical. Equal values may be shown once. Screen size: about 5,500 compounds; about 2,000 (36%) were called active. About 18% were inconclusive and are not listed. Cut-off read from the data, not from the text of the source: active = normalized growth mostly below about 0.91 (no sharp cut-off); inconclusive = no clear call, values can overlap the other calls; inactive = mostly above about 0.92. Some of the results follow.

Test: chemical genetic growth profiling, strain panel (AID 1159580);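 note: tested at 20 µM; growth read once vehicle control cultures reached saturation at 30 °C; 1 = growth at the plate median or of vehicle wells; lower values mean less growth of the strain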
Conditions: S. cerevisiae deletion strains, growth OD

Measured: normalized growth

CCC(=O)O[C@]1(C(=O)CCl)[C@@H](C)CC2C3CCC4=CC(=O)C=C[C@]4(C)[C@@]3(F)[C@@H](O)C[C@@]21C (stereo not given in full)
inactive: locus YAL013W, strain DEP1, hits give low values 0.976 | locus YAL021C, strain ccr4, hits give low values 1.02 | locus YAL026C, strain drs2, hits give low values 1.02 | locus YAL030W, strain snc1, hits give low values 1.02 | locus YBL061C, strain skt5, hits give low values 1.03 | locus YBR009C, strain hhf1, hits give low values 1.01 | locus YBR021W, strain FUR4, hits give low values 0.968 | locus YBR023C, strain chs3, hits give low values 1.02 | locus YBR171W, strain sec66, hits give low values 1.03 | locus YBR229C, strain ROT2, hits give low values 0.986 | locus YBR231C, strain swc5, hits give low values 1.02 | locus YBR279W, strain paf1, hits give low values 1 | locus YCL011C, strain gbp2, hits give low values 1.02 | locus YCL016C, strain dcc1, hits give low values 1.02 | locus YCL029C, strain bik1, hits give low values 0.96 | locus YCL061C, strain MRC1, hits give low values 1.03 | locus YCL069W, strain vba3, hits give low values 1.02 | locus YCR088W, strain abp1, hits give low values 1.02 | locus YDL005C, strain med2, hits give low values 1.03 | locus YDL035C, strain GPR1, hits give low values 0.958 | locus YDL040C, strain nat1, hits give low values 1.03 | locus YDL074C, strain BRE1, hits give low values 0.975 | locus YDL101C, strain DUN1, hits give low values 0.989 | locus YDL134C, strain PPH21, hits give low values 0.981 | locus YDL185W, strain tfp1, hits give low values 0.949 | locus YDL192W, strain arf1, hits give low values 0.982 | locus YDR001C, strain nth1, hits give low values 1.02 | locus YDR069C, strain doa4, hits give low values 1.03 | locus YDR101C, strain arx1, hits give low values 1.01 | locus YDR137W, strain rgp1, hits give low values 0.99 | locus YDR150W, strain NUM1, hits give low values 0.975 | locus YDR159W, strain sac3, hits give low values 1.02 | locus YDR162C, strain NBP2, hits give low values 0.953 | locus YDR195W, strain ref2 1.02 | locus YDR297W, strain sur2, hits give low values 1.01 | locus YDR318W, strain mcm21, hits give low values 0.988 | locus YDR334W, strain swr1, hits give low values 1.01 | locus YDR335W, strain msn5, hits give low values 1.02 | locus YDR388W, hits give low values 0.987 | locus YDR392W, strain spt3, hits give low values 1.03 | locus YDR502C, strain sam2, hits give low values 0.963 | locus YEL003W, strain gim4, hits give low values 1.01 | locus YEL037C, strain rad23, hits give low values 1.02 | locus YEL061C, strain CIN8 (second series), hits give low values 1.02 | locus YEL061C, strain CIN8, hits give low values 0.985 | locus YER015W, strain faa2, hits give low values 1.01 | locus YER016W, strain bim1, hits give low values 1.01 | locus YER110C, hits give low values 0.971 | locus YER111C, strain swi4, hits give low values 1.02 | locus YER155C, strain BEM2 (second series), hits give low values 1.07 | locus YER155C, strain BEM2, hits give low values 0.987 | locus YER167W, strain BCK2, hits give low values 0.986 | locus YFR010W, strain ubp6, hits give low values 1.02 | locus YGL078C, strain dbp3, hits give low values 0.978 | locus YGL086W, strain mad1, hits give low values 0.973 | locus YGL167C, strain pmr1, hits give low values 1.03 | locus YGL173C, strain kem1, hits give low values 1.05 | locus YGL227W, strain vid30, hits give low values 1.04 | locus YGL240W, strain doc1, hits give low values 1.02 | locus YGL248W, strain PDE1, hits give low values 1.02 | locus YGL253W, strain hxk2, hits give low values 1 | locus YGR078C, strain PAC10, hits give low values 0.999 | locus YGR135W, strain pre9, hits give low values 0.974 | locus YGR229C, strain SMI1, hits give low values 0.971 | locus YGR252W, strain gcn5, hits give low values 1.04 | locus YHR013C, strain ard1, hits give low values 1.03 | locus YHR027C, strain rpn1, hits give low values 1.01 | locus YHR030C, strain SLT2, hits give low values 0.974 and 0.963 | locus YHR079C, strain IRE1 (second series), hits give low values 0.98 | locus YHR079C, strain IRE1, hits give low values 0.957 | locus YHR094C, strain hxt1, hits give low values 0.972 | locus YHR129C, strain ARP1, hits give low values 0.993 | locus YHR142W, strain chs7, hits give low values 1.01 | locus YHR200W, strain rpn10, hits give low values 0.977 | locus YIL066C, strain RNR3, hits give low values 0.985 | locus YIL073C, strain SPO22, hits give low values 0.876 | locus YIL125W, strain kgd1, hits give low values 0.985 | locus YIR030C, strain dcg1, hits give low values 0.985 | locus YJL092W, strain hpr5, hits give low values 1.02 | locus YJL095W, strain BCK1 (second series), hits give low values 1.03 | locus YJL095W, strain BCK1, hits give low values 1.05 and 0.971 | locus YJL115W, strain asf1, hits give low values 1.04 | locus YJL129C, strain trk1, hits give low values 1.01 | locus YJL134W, strain LCB3, hits give low values 0.981 | locus YJL154C, strain vps35, hits give low values 1.01 | locus YJL164C, strain tpk1, hits give low values 1.03 | locus YJL166W, strain qcr8, hits give low values 1.03 | locus YJL168C, strain set2, hits give low values 1 | locus YJL187C, strain SWE1 (second series), hits give low values 1 | locus YJL187C, strain SWE1, hits give low values 1.02
